# Results published in the antibiotic and cytotoxicity screens of Wong et al. (2023).
# About 1,500 (3.8%) of roughly 39,000 compounds were called active. This is one part of a sample in which actives are shown more often than they occur.
# Tested on: HSkMC (human skeletal muscle cells)
# Assay: cytotoxicity call (relative viability < 0.9)
# Conditions: 10 µM
row,Compound,cytotoxicity call
1,CC(C)(C)S(=O)N1Cc2cc(C(=O)NCc3ccc4c(c3)OCO4)nc(-c3cccc(C#CCC4CCCC4)c3)c2[C@@H]1CCO (stereo partly drawn),inactive
2,C[C@H]1CN([C@@H](C)CO)C(=O)Cc2cc(NC(=O)Nc3ccc(F)cc3)ccc2O[C@@H]1CN(C)C(=O)Nc1ccc(C(F)(F)F)cc1,inactive
3,C[C@]1(C(=O)NCC(F)(F)F)c2ccccc2C(=O)N(Cc2cc(C(F)(F)F)cc(C(F)(F)F)c2)[C@H]1c1ccc(CO)cc1,inactive
4,Nc1ccn([C@H]2CC[C@@H](CO)O2)c(=O)n1,inactive
5,C[C@H]1CC=CC[C@H](c2cccc(Cl)c2)NC(=O)[C@@H](Cc2ccccc2)N(C)C(=O)c2ccccc2O1,inactive
6,C[C@H]1CN([C@@H](C)CO)C(=O)c2cc(NS(=O)(=O)c3cn(C)cn3)ccc2O[C@@H]1CN(C)Cc1ccc(C(=O)O)cc1,inactive
7,CN1CCN(S(C)(=O)=O)CC1,inactive
8,C[C@@H]1CN([C@@H](C)CO)C(=O)c2cc(NC(=O)NC3CCCCC3)ccc2O[C@@H](C)CCCCO[C@H]1CN(C)C(=O)c1ccncc1,inactive
9,C[C@H](CO)N1C[C@H](C)[C@H](CN(C)Cc2ccc(C(F)(F)F)cc2)Oc2c(NC(=O)Nc3ccc(C(F)(F)F)cc3)cccc2C1=O,inactive
10,CCOC(=O)c1c(CN2CCN(c3ccccc3)CC2)n(-c2ccccc2)c2cc(Br)c(OC)cc12,inactive
11,Cc1ccc(S(=O)(=O)Nc2ccc3c(c2)CC(=O)N([C@H](C)CO)C[C@@H](C)[C@H](CN(C)Cc2ccc(-c4ccccc4)cc2)O3)cc1,active
12,C[C@@H]1CN([C@H](C)CO)C(=O)Cc2cc(NS(=O)(=O)c3ccc(Cl)cc3)ccc2O[C@H]1CN(C)Cc1ccc(Cl)c(Cl)c1,active
13,Cn1cncc1CN1CCO[C@]2(COCCN(S(C)(=O)=O)C2)C1,inactive
14,COc1ccc(S(=O)(=O)Nc2ccc3c(c2)CC(=O)N([C@H](C)CO)C[C@@H](C)[C@H](CN(C)Cc2ccncc2)O3)cc1,inactive
15,COc1ccccc1C#Cc1ccc2c(c1)O[C@H](CN(C)Cc1cccnc1)[C@H](C)CN([C@H](C)CO)S2(=O)=O,inactive
16,C[C@@H]1CN([C@H](C)CO)C(=O)c2cc(NC(=O)Nc3ccc(C(F)(F)F)cc3)ccc2O[C@H]1CN(C)C(=O)Nc1ccc(F)cc1,inactive
17,C[C@@H]1CCCCO[C@H](CN(C)Cc2ccc(Cl)c(Cl)c2)[C@@H](C)CN([C@@H](C)CO)C(=O)c2cc(NC(=O)Cc3ccccc3)ccc2O1,inactive
18,CC(C)NC(=O)N(C)C[C@H]1Oc2ccc(NC(=O)C3CCCCC3)cc2C(=O)N([C@H](C)CO)C[C@H]1C,inactive
19,C[C@@H]1CN([C@H](C)CO)C(=O)c2cc(NC(=O)Nc3ccc4c(c3)OCO4)ccc2O[C@@H](C)CCCCO[C@H]1CN(C)S(=O)(=O)c1cccs1,inactive
20,C[C@H](CO)N1C[C@H](C)[C@H](CN(C)Cc2ccc(-c3ccccc3)cc2)Oc2ccc(NS(=O)(=O)c3ccc(Cl)cc3)cc2CC1=O,inactive

row,Compound,cytotoxicity call
1,C[C@@H]1CN([C@@H](C)CO)C(=O)c2cc(NS(=O)(=O)c3ccc(Cl)cc3)ccc2O[C@@H]1CN(C)Cc1ccc(Cl)c(Cl)c1,active
2,C[C@H](CO)N1C[C@H](C)[C@@H](CN(C)C(=O)Nc2ccc(C(F)(F)F)cc2)Oc2c(NC(=O)NC3CCCCC3)cccc2C1=O,inactive
3,N=C(N)SCc1csc(N)n1,inactive
4,C[C@@H]1CN([C@H](C)CO)C(=O)c2cc(NC(=O)Nc3ccccc3)ccc2O[C@@H](C)CCCCO[C@H]1CN(C)Cc1ccncc1,inactive
5,C[C@H]1CN([C@@H](C)CO)C(=O)c2cccc(NC(=O)Nc3ccc4c(c3)OCO4)c2O[C@H]1CN(C)Cc1ccc(C(F)(F)F)cc1,inactive
6,COc1ccc(NC(=O)N(C)C[C@@H]2Oc3c(NC(=O)c4cc(C)nn4C)cccc3C(=O)N([C@H](C)CO)C[C@H]2C)cc1,inactive
7,Cn1c(=O)[nH]c2nnc(-c3ccccn3)nc2c1=O,inactive
8,Cc1ccc(S(=O)(=O)Nc2cccc3c2O[C@@H](CN(C)Cc2ccc(Oc4ccccc4)cc2)[C@@H](C)CN([C@@H](C)CO)C3=O)cc1,inactive
9,C[C@@H]1CN([C@@H](C)CO)C(=O)c2cccc(NC(=O)Nc3ccc(C(F)(F)F)cc3)c2O[C@@H]1CN(C)C(=O)NC1CCCCC1,inactive
10,Cc1ccc(S(=O)(=O)Nc2ccc3c(c2)C(=O)N([C@H](C)CO)C[C@H](C)[C@@H](CN(C)Cc2ccc(Cl)c(Cl)c2)O3)cc1,inactive
11,C[C@@H]1CN([C@H](C)CO)C(=O)c2cccc(NC(=O)Nc3ccccc3)c2O[C@@H]1CN(C)Cc1ccc(C(F)(F)F)cc1,inactive
12,Cc1ccc(S(=O)(=O)Nc2ccc3c(c2)C(=O)N([C@H](C)CO)C[C@@H](C)[C@H](CN(C)Cc2ccc(Oc4ccccc4)cc2)O3)cc1,active
13,O=C(C[C@@H]1C[C@@H]2c3cc(NC(=O)Cc4ccncc4)ccc3O[C@@H]2[C@@H](CO)O1)NCc1cccc(F)c1,inactive
14,C[C@H]1CN([C@@H](C)CO)C(=O)Cc2cc(NC(=O)Nc3ccc(C(F)(F)F)cc3)ccc2O[C@H]1CN(C)Cc1ccc(C(F)(F)F)cc1,active
15,O=C(Nc1ccc(-c2nc3ccc(NC(=O)c4ccccc4[N+](=O)[O-])cc3[nH]2)cc1)c1ccccc1[N+](=O)[O-],inactive
16,CC(C)C[C@@H]1C(=O)O[C@H](C)C(=O)N(C)[C@@H](CC(C)C)C(=O)O[C@H](Cc2ccc(N3CCOCC3)cc2)C(=O)N(C)[C@@H](CC(C)C)C(=O)O[C@H](C)C(=O)N(C)[C@@H](CC(C)C)C(=O)O[C@H](Cc2ccc(N3CCOCC3)cc2)C(=O)N1C,active
17,Cc1ccc(S(=O)(=O)Nc2ccc3c(c2)C(=O)N([C@@H](C)CO)C[C@H](C)[C@H](CN(C)Cc2ccc(C(F)(F)F)cc2)O3)cc1,inactive
18,Cc1ccc(S(=O)(=O)Nc2ccc3c(c2)C(=O)N([C@@H](C)CO)C[C@@H](C)[C@H](CN(C)Cc2ccccc2)OCCCC[C@@H](C)O3)cc1,inactive
19,C=CCC[C@H](Cc1ccc(F)cc1)C(=O)O[C@H](CNC(=O)[C@@H](CC=C)CC(=O)N(CCO)Cc1ccccc1)c1ccccc1,inactive
20,C[C@@H]1CCCCO[C@@H](CN(C)CC2CCCCC2)[C@@H](C)CN([C@H](C)CO)C(=O)c2cc(NC(=O)Nc3ccc(F)cc3)ccc2O1,inactive

row,Compound,cytotoxicity call
1,C[C@H]1CN([C@@H](C)CO)C(=O)c2cccc(NC(=O)Nc3ccc(F)cc3)c2O[C@H]1CN(C)CC1CCCCC1,inactive
2,C[C@H]1CN([C@@H](C)CO)C(=O)c2cc(NC(=O)C3CCCCC3)ccc2O[C@@H]1CN(C)Cc1ccc(-c2ccccc2)cc1,inactive
3,COc1cc2c(N3CCN(C(=O)Nc4ccc(OC(C)C)cc4)CC3)ncnc2cc1OCCCN1CCCCC1,inactive
4,C[C@H](CO)N1C[C@H](C)[C@H](CN(C)C(=O)Cc2ccccc2)Oc2ncc(C#CC3(O)CCCC3)cc2C1=O,active
5,O=C1OC(c2cc(I)c(O)c(I)c2)(c2cc(I)c(O)c(I)c2)c2ccccc21,inactive
6,c1cncc(-c2nc3ccc4ccccc4c3c3c2CCCC3)c1,inactive
7,CCCN(C)C[C@@H]1OCCCC[C@H](C)Oc2ccc(NC(=O)Nc3ccc(C(F)(F)F)cc3)cc2C(=O)N([C@@H](C)CO)C[C@@H]1C,active
8,CO[C@H]1CN(C)C(=O)c2cc(NS(C)(=O)=O)ccc2OC[C@@H](C)N(C(=O)c2ccc3c(c2)OCO3)C[C@@H]1C,inactive
9,O=C(C[C@H]1CC[C@@H](NS(=O)(=O)c2ccccc2)[C@H](CO)O1)NCc1ccncn1,inactive
10,Cc1noc(C)c1NC(=O)Nc1ccc2c(c1)C(=O)N([C@@H](C)CO)C[C@H](C)[C@@H](CN(C)Cc1ccc(Cl)c(Cl)c1)OCCCC[C@@H](C)O2,inactive
11,CO[C@@H]1CN(C)C(=O)c2ccc(NC(=O)Nc3cccc(F)c3)cc2OC[C@@H](C)N(C(=O)Nc2c(C)noc2C)C[C@@H]1C,inactive
12,COc1ccccc1S(=O)(=O)N[C@H]1C=C[C@H](CC(=O)N2CCN(C)CC2)O[C@@H]1CO,inactive
13,O=C(NCC(F)(F)F)c1cc2c(c(-c3cccc(-c4ccccc4F)c3)n1)[C@@H](CCO)N(C(=O)CC1CC1)C2,active
14,C[C@@H]1CN([C@H](C)CO)S(=O)(=O)c2ccc(C#Cc3ccccn3)cc2O[C@H]1CN(C)Cc1ccccc1,inactive
15,CSC1=NN(C)c2cnn(C)c(=O)c2S1,inactive
16,NC1CCN(c2cccc(Cl)n2)CC1,inactive
17,COc1ccc(CCNC(=O)[C@@]2(Sc3ccc(C)cc3)CC(=O)N(C3CCCCC3)[C@@H]2c2ccc(CO)cc2I)cc1,inactive
18,N#C[C@@H]1N[C@H](CO)[C@H]1c1ccccc1,inactive
19,C[C@H](CO)N1C[C@H](C)[C@@H](CN(C)S(=O)(=O)c2ccc(Cl)cc2)OCCCC[C@H](C)Oc2ccc(NS(=O)(=O)c3ccccc3)cc2C1=O,inactive
20,COCCNC(=O)C[C@H]1CC[C@H]2[C@@H](COc3ccc(NC(=O)Nc4cccc(F)c4)cc3C(=O)N2C)O1,inactive
